Hits are enriched below; roughly 3.5% of the tested compounds scored in any of these assays.
mHTT-CaM PPI inh: mutant huntingtin-calmodulin interaction inhibitors – biochemical, AlphaScreen, primary screen; AlphaScreen His-mHTT/GST-CaM binding, luminescence; AID 1671202, 2021; hit rate 3.6% among 190,000; P42858; inhibition, % at 15 µM
Pf apPOL inh: Pf-apPOL inhibitors, biochemical, fluorescence; Recombinant Pf-apPOL, molecular beacon fluorescence, 1.5 h; inhibition, % at 10 µM; hit rate 0.25% among 210,000
Of the large screens only hits and unclear results are named; the others gave an inactive call. Cut-off read from the data, not from the text of the source: active = inhibition above about 50%; inactive = the rest.

CCSC1=C(C#N)C(Cc2ccccc2)C2=C(CCCC2=O)N1 (centres undefined)	none
O=C(Nc1ccc(O)c(-c2nc3ccccc3o2)c1)c1ccc(Cl)cc1Cl	none
Cn1c(C2CCN(Cc3cccc(C(F)(F)F)c3)C2)nc2cccnc21 (centres undefined)	none
COc1cc(NC(=O)c2nc(-c3cccc(F)c3)n3c2CCCCC3)cc(OC)c1OC	mHTT-CaM PPI inh 65
O=C(NCC(O)c1cccc2ccccc12)c1cccc(F)c1 (centres undefined)	none
COCCn1cc2c3c(cccc31)CN(C(=O)c1cccc(Cl)c1)CC2	mHTT-CaM PPI inh 64.5
COc1ccc(NC(=O)C2CCc3sc(C(=O)N4CCCCC4)cc3C2)c(OC)c1 (centres undefined)	mHTT-CaM PPI inh 57
CCOc1ccccc1NC(=O)C(CC)Sc1nc2ccccc2c(=O)n1C1CC1 (centres undefined)	none
Cc1ccccc1C(=O)N1CCC2(C1)NCc1ccccc1NC2=NC(C)(C)C (centres undefined)	none
O=[N+]([O-])c1cccc(S(=O)(=O)n2cc(Br)cn2)c1	mHTT-CaM PPI inh 80
Cc1ccc(-c2nc(C=Nc3ccc(C(=O)O)cc3)c(O)o2)cc1	none
CN(C)CC(O)Cn1c2ccccc2c2ccccc21 (centres undefined)	none
COc1ccc2c(c1)OC(=CC1=Cc3ccccc3OC1C)C2=O (centres undefined)	none
COc1cc(C2CC(=O)c3cnc(NC(=O)c4ccccc4)nc3C2)cc(OC)c1OC (centres undefined)	none
O=C(NCCc1nnc2ccc(SCc3ccccn3)nn12)c1ccccc1	none
Cc1ccnc(Nc2nc(-c3ccc4c(c3)OCO4)cs2)c1	mHTT-CaM PPI inh 56
COc1ccc(CCN2COc3ccc4c(c3C2)OC(=Cc2ccncc2)C4=O)cc1OC	none
CC(C)N1Cc2cc(C(=O)NCc3ccc(N4CCOCC4)cc3)sc2C1	none
COc1cc(C(=O)Nc2ccc(-c3nc4cc(Cl)ccc4o3)cc2)cc(OC)c1OC	none
Cc1cccc(Nc2nc(-c3cccnc3)cs2)c1	none
Cc1ccccc1OCC(=O)Nc1ccc2c(c1)N(S(=O)(=O)c1ccccc1)CCC2	none
Clc1ccc(C2CC(c3ccc4c(c3)OCO4)Nc3ncnn32)cc1 (centres undefined)	none
Cc1cc(C)cc(-n2nc3c(c2NC(=O)c2ccco2)CSC3)c1	mHTT-CaM PPI inh 65
COCCn1cc2c3c(cccc31)CN(C(=O)c1ccc(C)c(F)c1)CC2	mHTT-CaM PPI inh 53.1
CC(C)(C)c1nc(CN2CCCCC2)cc(CN2CCCCC2)c1O	none
CCN1CC2=C(OC(N)=C(C#N)C2c2cccs2)/C(=C/c2cccs2)C1 (centres undefined)	mHTT-CaM PPI inh 60 (no result: Pf apPOL inh)
CC1C(=O)N(Cc2cn(Cc3ccco3)nn2)CCS(=O)(=O)N1Cc1ccc(-c2ccc(F)nc2)cc1 (centres undefined)	none
COc1cccc(-c2cc3n(n2)CCCN(C(=O)c2ccc(OC)c(OC)c2)C3)c1	none
COC(=O)N1CCC(c2ccc(OC)cc2)C1 (centres undefined)	none
COc1ccc(NC(=O)c2sc3nc4c(c(-c5ccc(C)o5)c3c2N)CCCC4)cc1	mHTT-CaM PPI inh 69
CCC(Br)C(=O)NCc1cccnc1 (centres undefined)	none
O=C(c1ccc(Cl)c(Cl)c1)N1CCC(=O)N([C@H](COCc2ccc(Cl)cc2)Cc2ccccc2)CC1	mHTT-CaM PPI inh 100.0
COc1ccc(-c2csc(Nc3ccccc3OC)n2)cc1F	none
COc1ccccc1N1CCN(C(=O)c2sc3cccc(F)c3c2OC)CC1	mHTT-CaM PPI inh 78
Cc1ccc(CNC(=O)Cc2cn(C)c3ncccc23)cc1	none
Oc1ccc2ccccc2c1C(c1cccs1)N1CCCCC1 (centres undefined)	none (no result: mHTT-CaM PPI inh)
COc1ccc(-c2cc3nc(C)cc(Nc4ccc(C(N)=O)cc4)n3n2)cc1OC	none
O=C(Nc1ccc(N2CCOCC2)cc1)c1ccccc1F	none
CCOc1cc(C(Nc2ccccn2)c2ccc3cccnc3c2O)ccc1OC (centres undefined)	mHTT-CaM PPI inh 100
Cc1ccc(N2CC(C(=O)Nc3ccc(Cl)cc3Cl)CC2=O)cc1 (centres undefined)	none
COc1ccc(NC(=O)CC(NCC(C)O)C(=O)O)c(OC)c1 (centres undefined)	none
OC(COCC12CC3CC(CC(C3)C1)C2)CN1CCN(c2ccccc2F)CC1 (centres undefined)	none
CN(C)c1ccc(C(=O)N2CCC(COc3ccc(C(=O)N4CCCCC4)cc3)CC2)cc1	none
O=C(CSc1ccccc1)Nc1nnc(-c2cc(Cl)sc2Cl)o1	none
COc1ccc(-n2nc3c(c2NC(=O)/C=C/c2ccco2)CSC3)cc1	mHTT-CaM PPI inh 77
Cc1[nH]nc2c1C(c1cccs1)C(C#N)=C(N)O2 (centres undefined)	none
COc1ccc(C2=C/C(=C/c3cc(OC)ccc3OC)C(=O)O2)cc1	none
COc1ccc(N2C(=O)CC(Sc3nc4ccccc4s3)C2=O)cc1 (centres undefined)	none
COc1cccc(CNC(=O)N2CCC3(CC2)Nc2ccccc2-n2cccc23)c1	mHTT-CaM PPI inh 61.4
CCCCN(CC)C(=O)CSc1nc2n[nH]c(C)c2c(=N)n1-c1cccc(C)c1	none
O=C(N/C(=C\c1ccco1)C(=O)N1CCCCCC1)c1cccs1	none
CC(=O)Nc1cc2c(cc1C(=O)c1ccc(Br)cc1)OCCO2	none
Cc1cc(Cl)ccc1NC(=O)c1ccccc1[N+](=O)[O-]	none (no result: mHTT-CaM PPI inh)
COc1ccc(-c2csc(Nc3ccc(N(C)C)cc3)n2)cc1OC	mHTT-CaM PPI inh 97.4
CC(=O)N(C1=C(N2CCCC2)C(=O)c2ccccc2C1=O)c1ccc(F)c(F)c1	mHTT-CaM PPI inh 100
Cc1onc(-c2ccccc2Cl)c1C(=O)Nc1nnc(-c2cccs2)o1	mHTT-CaM PPI inh 82
COc1ccc(NC(=O)C2CC(=O)N(CCc3c[nH]c4ccc(C)cc34)C2)cc1 (centres undefined)	none
CCN(CC)c1ccc(NC(=O)Cc2ccccc2)cc1	none
Cc1cc(O)c(C(c2ccc(O)c(O)c2)c2c(O)cc(C)n(C)c2=O)c(=O)n1C	none
COCOCCn1cc(CN2CCS(=O)(=O)N(Cc3ccc(-c4cccc(CO)c4)cc3)C(C(C)C)C2=O)nn1 (centres undefined)	none
CCC1=C(C)/C(=C\c2[nH]c(C)c(CC)c2C)N=C1C	mHTT-CaM PPI inh 95
O=C(Nc1cccc(C(F)(F)F)c1)N1CC2CCCN2c2ccccc21 (centres undefined)	mHTT-CaM PPI inh 81
O=C1/C(=C/c2ccco2)CC2CC1C/C(=C\c1ccco1)C2=O	none
Cc1ccc2nc(/C(C#N)=C/C=C/c3ccco3)[nH]c2c1	mHTT-CaM PPI inh 67
Cc1cc(OCc2ccccc2)nc(N2CCOCC2)n1	none
CCN(CC)c1cc2c(c3c1ccn3C)C1CCC2O1 (centres undefined)	none
COc1ccc(C2CC(=O)C3=C(C2)Nc2ccccc2NC3c2ccc(Cl)cc2)cc1OC (centres undefined)	none
CCOc1ccc(-c2nc3s/c(=C\c4ccc(SC)cc4)c(=O)n3n2)cc1	none
Cc1sc(C(=O)N2CCCC2)c2ncnc(NCc3ccc(F)c(Cl)c3)c12	mHTT-CaM PPI inh 100
COC(=O)c1ccc(C=C2Oc3c(ccc(O)c3CN3CCCC3)C2=O)cc1	none
O=C(Cc1cccs1)NCCn1ncc2c(=O)n(Cc3ccccc3F)cnc21	none
CNC(=O)N1CCCC(c2cccc(C(=O)N3CCN(c4cccc(C)c4C)CC3)c2)C1 (centres undefined)	mHTT-CaM PPI inh 64
O=C1NC(=O)c2cc(-c3ccccc3)ccc21	none
Cc1cccc(N2CCN(C(=O)c3ccc4nc(-c5ccco5)c(-c5ccco5)nc4c3)CC2)c1C	mHTT-CaM PPI inh 78
COCCC1CCN(C(=O)c2ccc(C)cc2)CC1	none

Compound activity: PubChem, University of Kansas High Throughput Screening Laboratory
